Data as given in PubChem BioAssay (EPA / NIEHS).
Inconclusive results are not listed. Activity calls are given as the source filed them. How the source made its calls: active means hit-call score of the fitted dose curve at least 0.9, where 1 is the maximum; inconclusive means response in the unintended direction; inactive means score below 0.9.

Target: Cellular tumor antigen p53 (Homo sapiens) (UniProt P04637)
Assay: TOX21_p53_BLA_p5_ratio: Tox21 HCT-116 p53 Agonism Beta-lactamase Assay, Ratio, Phase 5 (AID 2283599)
How it was run: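 HCT-116 p53-bla cells (4000/well) plated 5 h, dosed with compound (217-fold DMSO dilution) for 16 h at 37 C; CCF4-AM substrate 2 h at room temperature. Activity is the 460/530 nm emission ratio (405 nm excitation), fitted in gain-of-signal direction versus DMSO.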

Sequence of Cellular tumor antigen p53 (Homo sapiens) (P04637 whole entry, looked up): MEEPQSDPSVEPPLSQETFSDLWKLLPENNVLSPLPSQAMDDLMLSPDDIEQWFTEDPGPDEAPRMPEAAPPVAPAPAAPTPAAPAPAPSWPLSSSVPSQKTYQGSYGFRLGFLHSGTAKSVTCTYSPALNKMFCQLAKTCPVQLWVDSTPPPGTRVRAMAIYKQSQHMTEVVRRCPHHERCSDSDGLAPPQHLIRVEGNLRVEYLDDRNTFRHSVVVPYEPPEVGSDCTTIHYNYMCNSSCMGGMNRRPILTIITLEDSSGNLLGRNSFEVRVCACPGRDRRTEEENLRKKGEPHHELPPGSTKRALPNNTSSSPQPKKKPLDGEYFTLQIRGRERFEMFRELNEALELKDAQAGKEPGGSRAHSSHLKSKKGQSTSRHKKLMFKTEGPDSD

SMILES	outcome
CC(C(O)c1ccc(O)cc1)N1CCC(Cc2ccccc2)CC1 (stereo not drawn)	inactive
OCCN(CCO)CCN(CCO)CCO	inactive
CCC(=O)OCC(=O)[C@@]1(OC(=O)CC)[C@@H](C)C[C@H]2[C@@H]3CCC4=CC(=O)C=C[C@]4(C)[C@@]3(F)[C@@H](O)C[C@@]21C	inactive
COC(=O)c1ccccc1C(=O)c1ccc(OCCN2CCCCC2)cc1	inactive
O=C(O)/C=C/C(O)c1ccc(Cl)cc1 (stereo not drawn)	inactive
COC(C)(OC)OC	inactive
N#C[C@@H]1C[C@@H]2C[C@@H]2N1C(=O)[C@@H](N)C12CC3CC(CC(O)(C3)C1)C2	inactive
Oc1cccc2cc3cccc(O)c3c(O)c12	inactive

Tested on: not listed separately
Assay: TOX21_p53_BLA_p5_viability: Viability Assessment in the Tox21 HCT-116 p53 Agonism Beta-lactamase Assay, Phase 5 (AID 2283600)
How it was run: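 Viability came from CellTiter-Glo ATP luminescence, read after 30 min at room temperature. Before this, HCT-116 p53-bla cells (4000/well) had 16 hours of compound exposure at 37C, with DMSO stocks diluted 217-fold on transfer.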

SMILES	outcome	AC50
O=C(OCC1(COC(=O)c2cccnc2)CCCC(COC(=O)c2cccnc2)(COC(=O)c2cccnc2)C1O)c1cccnc1	inactive	
CC(=O)CCCCn1c(=O)c2c(ncn2C)n(C)c1=O	inactive	
O=[N+]([O-])c1ccc(F)cc1F	inactive	
CC[N+]1(CC)CCC(=C(c2ccccc2)c2ccccc2)C1C (stereo not drawn)	inactive	
Cc1ccc(C(=O)O)cc1	inactive	
COCCCOc1cc(C[C@@H](C[C@H](N)[C@@H](O)C[C@H](C(=O)NCC(C)(C)C(N)=O)C(C)C)C(C)C)ccc1OC	inactive	
CC(O)[C@@H]1NC(=O)[C@H](CCCCN)NC(=O)[C@@H](Cc2c[nH]c3ccccc23)NC(=O)[C@H](Cc2ccccc2)NC(=O)[C@@H](NC(=O)[C@H](N)Cc2ccccc2)CSSC[C@@H](C(=O)N[C@H](CO)[C@@H](C)O)NC1=O (stereo partly drawn)	inactive	
C[C@H]1O[C@@H](O[C@H]2CC[C@@]3(C)[C@H](CC[C@@H]4[C@@H]3C[C@@H](O)[C@]3(C)[C@@H](C5=CC(=O)OC5)CC[C@]43O)C2)C[C@H](O)[C@@H]1O[C@H]1C[C@H](O)[C@H](O[C@H]2C[C@H](O)[C@H](O[C@@H]3O[C@H](CO)[C@@H](O)[C@H](O)[C@H]3O)[C@@H](C)O2)[C@@H](C)O1		353 nM (active)
Cc1ccccc1CNc1ncnc2c1ncn2[C@@H]1O[C@H](CO)[C@@H](O)[C@H]1O	inactive	
Cc1cc(-c2ccc(N=Nc3c(S(=O)(=O)O)cc4cc(S(=O)(=O)O)cc(N)c4c3O)c(C)c2)ccc1N=Nc1c(S(=O)(=O)O)cc2cc(S(=O)(=O)O)cc(N)c2c1O	inactive	
N#Cc1ccc(C(=O)O)cc1	inactive	
CC(C)CCOC(=O)c1ccc(N(C)C)cc1	inactive	
CCN1CCOCC1	inactive	
Cc1ccc(C2(O)CCN(CCCC(=O)c3ccc(F)cc3)CC2)cc1	inactive	
NC12CC3CC(CC(C3)C1)C2	inactive	
Cn1c(N)c(N=O)c(=O)n(C)c1=O	inactive	
CC(=O)SC[C@@H](Cc1ccccc1)C(=O)NCC(=O)OCc1ccccc1	inactive	
CN(C)c1cc(NC(=O)CNC(C)(C)C)c(O)c2c1C[C@H]1C[C@H]3[C@H](N(C)C)C(=O)C(C(N)=O)=C(O)[C@@]3(O)C(=O)C1=C2O	inactive	
OCCN(CCO)CCN(CCO)CCO	inactive	
COC(=O)c1ccccc1C(=O)c1ccc(OCCN2CCCCC2)cc1	inactive	
O=C(O)/C=C/C(O)c1ccc(Cl)cc1 (stereo not drawn)	inactive	
CCCCCCCCCCCCCCCC(=O)OC[C@@H](NC(=O)C(Cl)Cl)[C@H](O)c1ccc([N+](=O)[O-])cc1	inactive	
CN(C)CCOC(c1ccccc1)c1ccccc1 (tested in a mixture with another compound)	inactive	
N#C[C@@H]1C[C@@H]2C[C@@H]2N1C(=O)[C@@H](N)C12CC3CC(CC(O)(C3)C1)C2	inactive	
COc1ccc(CCN(C)CCCC(C#N)(c2ccc(OC)c(OC)c2)C(C)C)cc1OC (stereo not drawn)	inactive	
